Data published in PubChem BioAssay (NCI).
Compounds without any hit were thinned out: in the full panel of roughly 83,000, 20% have a hit.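 Cell lines were cultured in 96-well plates, exposed to a single compound concentration, and assessed for percent growth 48 hours later.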 Unmarked numbers belong to inactive results. Active and inactive are the calls of the source. How the source made its calls: active means growth percent below 10; inactive means the rest.

Columns and labels:
Test in all cases: NCI-60 one-dose screen, 48 h (100 = growth as untreated, 0 = no growth, -100 = all killed)
RPMI-8226 leukemia = conditions: 10 µM
OVCAR-8 ovarian = conditions: 10 µM
OVCAR-5 ovarian = conditions: 10 µM
OVCAR-4 ovarian = conditions: 10 µM
SK-OV-3 ovarian = conditions: 10 µM
IGROV1 ovarian = conditions: 10 µM
HS 578T breast = conditions: 10 µM
NCI/ADR-RES ovarian = conditions: 10 µM
T-47D breast = conditions: 10 µM
BT-549 breast = conditions: 10 µM
MDA-MB-435 melanoma = conditions: 10 µM
SW-620 colon = conditions: 10 µM
MCF7 breast = conditions: 10 µM unless noted
HCT-116 colon = conditions: 10 µM
KM12 colon = conditions: 10 µM
OVCAR-3 ovarian = conditions: 10 µM
HCC-2998 colon = conditions: 10 µM

Structure (SMILES) | growth (RPMI-8226 leukemia) | growth (OVCAR-8 ovarian) | growth (OVCAR-5 ovarian) | growth (OVCAR-4 ovarian) | growth (SK-OV-3 ovarian) | growth (IGROV1 ovarian) | growth (HS 578T breast) | growth (NCI/ADR-RES ovarian) | growth (T-47D breast) | growth (BT-549 breast) | growth (MDA-MB-435 melanoma) | growth (SW-620 colon) | growth (MCF7 breast) | growth (HCT-116 colon) | growth (KM12 colon) | growth (OVCAR-3 ovarian) | growth (HCC-2998 colon)
CCOC(=O)C(C#N)Cc1ccccc1 (stereo not drawn) | 101% | 115% | 103% | 114% | 123% | 114% | 112% | 117% | 107% | 117% | 109% | 117% | 103% | 112% | 133% |  | 
Cc1cc(NC(=O)CSCC(=O)O)no1 | 120% | 99.3% | 99.6% | 107% | 99.3% |  | 78% |  |  | 98.7% | 105% | 102% | 91.9% | 101% | 107% | 123% | 113%
COc1ccc(-c2cc(-c3cc(-c4ccc(OC)cc4)nc(N)n3)nc(N)n2)cc1 | 99.5% | 99.1% | 93.5% | 99.6% | 106% |  | 96.4% | 100% |  | 95.2% | 97.5% | 97.5% | 91.2% |  | 101% | 107% | 112%
CCCCC(CC)COC(C)=O (stereo not drawn) | 110% | 102% | 103% | 100% | 101% | 112% | 106% | 99.2% | 97.2% | 107% | 105% | 104% | 96% | 108% |  |  | 105%
COC(=O)CCCCC1=CCC2C(=O)C=C(O)C2C1 (stereo not drawn) | 100% | 98% | 107% | 103% | 98.6% | 103% | 108% |  | 98.9% | 98.7% | 110% | 106% | 94.9% | 102% |  |  | 132%
CCOC(=O)c1cc(/C=C/c2cccc(Cl)c2)on1 | 4.16% (active) | 99.5% | 101% | 83.7% | 111% |  | 76.4% |  |  | 87.2% | 83% | 84.2% | 13.9% | -57.7% (active) |  | 99.1% | 
CN(C)c1ccc2oc(=O)c3ccccc3c2c1 | 74.1% | 104% | 91.9% | 69.2% | 101% | 95.3% |  | 94.9% | 96.1% | 40.3% | 109% | 85.2% | 72.9% | 83.2% | 90.9% | 103% | 88.5%
CC1SC(N)=NC1=O (stereo not drawn) | 96.7% | 105% | 85.9% | 117% | 115% | 108% | 108% | 106% | 106% | 123% | 109% | 112% | 103% | 108% | 110% |  | 107%
O=[N+]([O-])c1cccc2nsnc12 | 104% | 93.4% | 122% | 114% | 94.1% |  | 101% | 110% | 103% | 106% | 111% | 104% | 93.5% | 99.1% | 104% |  | 111%
CC1CCC(C(=O)O)N1 (stereo not drawn) | 105% | 112% | 91.5% | 99% | 94.2% |  | 106% | 93% | 86.4% | 102% | 111% | 113% | 95% | 102% | 106% | 109% | 97.8%
CN(c1ccccc1)c1ncnc2c1ncn2C | 106% | 102% | 121% | 103% | 105% | 118% |  |  | 100% | 101% | 106% | 97.9% | 97.8% | 104% | 108% | 111% | 
NC(=O)N/N=C\c1ccco1 | 105% | 109% | 118% | 121% | 102% | 99.6% |  | 101% | 107% | 94.9% | 118% | 107% |  | 101% | 113% | 125% | 99.3%
OC1OC(COC(c2ccccc2)(c2ccccc2)c2ccccc2)C(O)C(O)C1O (stereo not drawn) | 95.9% | 93.7% | 95.9% | 84.1% | 99.9% | 95.3% | 105% |  | 87.5% | 99.6% | 90.9% | 105% | 93.3% |  | 107% |  | 110%
N#CC(=Nc1cccc(F)c1)C1=C(O)c2ccccc2C1=O | 82% | 85.4% | 103% | 88.9% | 98.7% | 100% |  | 89.1% | 83.2% | 89.2% | 99.4% | 95.4% | 83.2% | 97% | 102% | 92.7% | 101%
CSc1[nH]c(=O)ncc1F | 106% | 95.4% | 102% | 102% | 119% | 110% | 103% | 99.3% |  | 94.1% | 102% | 102% | 96% | 98.3% | 104% |  | 96.8%
COc1ccc(/C=C/c2cccc[n+]2C)cc1 | 90.3% | 105% | 95.8% | 107% | 78.8% |  | 119% | 103% | 97.4% | 89.8% | 100% | 79.9% | 96% | 106% | 33% | 103% | 83.6%
Cc1ccc(C)n1-c1ccsc1C(=O)NNC(=O)CCl | 84.4% | 106% | 111% | 93.5% | 95.2% | 103% |  |  |  | 70.1% | 92.1% | 108% | 78.4% | 78% | 104% | 93.2% | 116%
COc1cccc(Sc2ccc([N+](=O)[O-])c3no[n+]([O-])c23)c1 | 6.99% (active) | 53% | 60.2% | 67.5% | 77.9% |  | 67.9% | 42.5% | 40.2% | 46.8% | 64.4% | -0.655% (active) | 39% |  | 92.3% | -61.9% (active) | 55.4%
CC1(C)Nc2cccc3c(N=Nc4ccc(N=Nc5ccccc5)c5ccccc45)ccc(c23)N1 | 97% | 109% | 94.9% | 91.1% | 95.6% | 52.1% | 104% | 98.1% | 76.7% | 124% | 109% | 89.4% | 79.4% | 70.5% | 106% |  | 93.2%
COc1cc(/C=C/C(=O)c2ccccc2)cc(OC)c1OC | 24.3% | 59.8% | 66.6% | 65% |  | 98.6% | 106% | 43.1% | 91.4% | 72% | 13.7% | 12.3% | 9.65% (active) | 20.6% | 12.6% | 59% | 94.3%
